From PubChem BioAssay
LASV entry inh: inhibitors of Lassa virus binding or cell entry; Lassa virus pseudotype entry inhibition, cell reporter; Potency, µM (highest dose often 37.9 µM), without a hit: at the highest dose activity change, negative = inhibition, hits mostly inhibitors; hit rate 1.2% among 300,000; calls by dose curve; tested in HEK293 cells; also: potency is read from the fitted curve at half-maximal effect; nearly all actives have a fitted effect of over 50% in size
HCMV antiviral: human cytomegalovirus inhibition | hit rate 4.5% among 410,000 | HFF cells, HCMV-luciferase reporter, 72 h; active compounds read low | activity change, negative = inhibition, % at 57.5 µM; in the data active = activity change below about -60%; inconclusive = no clear call, values can overlap the other calls; inactive = above about -39%
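Steps: HFFs plated, 16 h 37C; compounds added; HCMV-luciferase added to MOI 1 PFU/cell; 72 h 37C; OneGlo reagent, 5 min room temperature; luminescence read, normalized to controls.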
FMDV antiviral: antivirals against foot and mouth disease virus; Potency, µM (titrated, usually from 57.9 µM), for the others: at the top dose activity change, negative = inhibition, most hits filed as inhibitors; hit rate 1.2% among 410,000; FMDV antiviral cell-based qHTS; calls by dose curve; tested in HEK293T cells; also: read-out not given here; potency is read from the fitted curve at half-maximal effect; nearly all actives have a fitted effect of over 45% in size
MARV entry inh: Marburg virus entry inhibition; Marburg virus pseudotyped entry inhibition, cell reporter; Potency, µM (doses to about 37.8 µM), inactives show top-dose activity change, negative = inhibition, actives largely listed as inhibitors; hit rate 1.8% among 300,000; calls by dose curve; tested in HEK293 cells; also: potency is read from the fitted curve at half-maximal effect
The depositor's hits bear a star; ? = inconclusive; . = no result shown; ! = not confirmed by another sample; [ ] = dose if it differs, or a comment. An excerpt weighted towards active compounds, which were near 6.2% of everything screened. % is scaled to controls: 0 for no effect and ±100 for the full control effect.

SMILES	LASV entry inh	HCMV antiviral	FMDV antiviral	MARV entry inh
Cc1cc(C)c2c(n1)SCC(=O)N2CC(=O)Nc1ccc(F)cc1	.	2	-13%	.
O=C(C#Cc1ccccc1)c1ccc([N+](=O)[O-])cc1	?	-88*	22µM*	-21%
Cc1nnc(SCC(=O)N2c3ccccc3C(C)(c3ccccc3)CC2(C)C)s1 (stereo unspecified)	?	-62*	40µM*	?
NC(=O)[C@@H]1CC2(CC(c3cccc(NC(=O)CC(c4ccccc4)c4ccccc4)c3)=NO2)CN1C(=O)c1ccc(Cl)cc1 (stereo partly specified)	.	-72*	-27%	.
Cc1nn(-c2cc(N3CCCCCC3)ccc2[N+](=O)[O-])c(=O)c2ccccc12	?	-32	0%	-27%
O=C(OCc1nc2scc(-c3ccccc3)c2c(=O)[nH]1)c1cc(Cl)ccc1[N+](=O)[O-]	17%	-26	?	?
CCCOc1ccc(C(=O)C(CN2CCCC2)c2ccccc2)cc1 (stereo unspecified)	?	-82*	18µM*	?
COc1ccc(Nc2nc(N)c([N+](=O)[O-])c(N3CCCC3)n2)cc1	.	-15	0%	.
Cc1ccccc1NC(=O)c1cc2c(C)nc3ccccc3c2o1	-23%	-83*	?	-8%[46.1 µM]
Nc1c(C(=O)NC2CC2)sc2nc3c(c(-c4ccco4)c12)CC/C3=C/c1ccco1	7%	.	-20%	4.5µM*
CC(=O)Nc1ccc2c(=O)n(-c3ccccc3)sc2c1	.	-75*	14%	.
Cc1cc(SCC(=O)N/N=C/c2ccc(O)cc2O)c(C)cc1Br	4.6µM*	-83*	?	?
CCCC(=O)N(c1ccc2oc(C)c(C(C)=O)c2c1)S(=O)(=O)c1ccc(CC)cc1	?	-93*	?	.
COc1ccc2nc(C)cc(Sc3nc4ccccc4s3)c2c1	16µM*	-99*	16µM*	?
CC1(C)CC(=O)C(N=Nc2ccc3ncsc3c2)=C(O)C1	?	-3	40%	11%
CCCCCn1ccc(=N)cc1	-29%	-73*	-6%	-29%
O=C(C1CCN(c2ncnc3c2nc2n3CCCCC2)CC1)N1CCN(c2ccccc2)CC1	-5%[46.1 µM]	-38	?	.
COc1cc(N(C)C)c([N+](=O)[O-])cc1C(=O)N1CCN(Cc2ccccc2)CC1	-4%	-8	-26%	-24%[46.1 µM]
Cc1nc(-c2ccc(C)c(S(=O)(=O)N3CCC(C(=O)Nc4ccc(Cl)cc4)CC3)c2)no1	?	-75*	-24%	.
O=C(O)CSc1c(O)c2ccccc2[nH]c1=O	.	58	-1%	.
NC(CCc1ccccc1)c1csc(Nc2ccc(C(=O)c3ccccc3)cc2)n1 (stereo unspecified)	.	4	-28%	.
CCC(=O)Nc1ccc(C=C(C(C)=O)C(C)=O)cc1	.	80	20µM*	.
O=c1[nH]cnc2c1ccn2C1OC(CO)C(O)C1O (stereo unspecified)	.	-69*	-14%	.
CCOC(=O)c1cccc(NC(=O)CCn2cccc2)c1	8.9µM*	-8	-22%	-26%
Cc1cc(N2CCN(C(c3ccccc3)c3ccccc3)CC2)n2ncnc2n1	-2%	-97*	?	10%
SMILES	LASV entry inh	HCMV antiviral	FMDV antiviral	MARV entry inh
Cc1csc(NC(=O)Cc2coc3cc(C)c(C(C)C)cc23)n1	2.8µM*	-89*	?	4µM*
O=C(NCCCNC(=O)c1ccccn1)c1ccc(Cl)cc1	7%[46.1 µM]	-5	16%	13%[46.1 µM]
CCC(=O)Nc1nonc1-c1nc2ccccc2n1Cc1cccc2ccccc12	?	-104*	?	?
CCNC(=O)C1(C)CCCN(Cc2csc(-c3ccccc3)n2)C1 (stereo unspecified)	.	-5	-3%	.
O=C(N/N=C/c1ccccc1O)C1CC(=O)N(c2ccc(Cl)cc2)C1 (stereo unspecified)	.	-79*	-9%	.
Cc1ccc(OCc2nc(-c3ccc(C(=O)N4CCN(c5ccccc5)CC4)cc3)oc2C)cc1	19%[46.1 µM]	22	-2%	.
CCCCCCCCCCCCCC(=O)O[C@@H]1[C@@H](C)[C@@]2(O)[C@@H](C=C(CO)C[C@@]3(O)C(=O)C(C)=C[C@@H]23)C2C(C)(C)[C@@]21OC(C)=O (stereo partly specified)	6.5µM*	.	.	22µM*
O=C1NC(=S)NC(=O)C1=Cc1c(Cl)cccc1Cl	0%[46.1 µM]	-61*	20µM*	11%[46.1 µM]
CC(C)(C)CC(C)(C)NCC(O)COc1ccc2c(c1)CCC2 (stereo unspecified)	?	-37	?	7.1µM*
COCCc1ccc(OC2(C)CCN(Cc3cccn3-c3nccs3)C2)cc1 (stereo unspecified)	.	57	-13%	.
Cc1ccc(Cn2nnc3c(=O)[nH]c(C4CCCN(S(=O)(=O)c5ccccc5F)C4)nc32)cc1 (stereo unspecified)	-8%	13	0%	-7%[46.1 µM]
CC(C)C[C@H]1CNC(=O)C(=O)N1CC1CCN(CC2CCC(C(C)(C)C)CC2)CC1 (stereo partly specified)	.	-11	-23%	.
Clc1ccc2[nH]c3c(NCCN4CCOCC4)ncnc3c2c1	?	-10	-13%	-20%
c1ccc(-c2nnsc2-c2ncc[nH]2)cc1	11%	-15	-8%	?
